The text below walks through data of the supplement of paper PMC10338343.

± gives the standard deviation. Some results are limits rather than exact numbers.
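Note: 1 nM active piRISC with 0.1 nM target library at 33 °C single turnover.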

The test system of the assay is MILI (PIWIL2) piRISC loaded with L1MC piRNA (26 nt). The experiment in a line: pre-steady-state target cleavage rate (min^-1); guide: L1MC piRNA 5'p-UAACUAAAUACUAUGCAAGCUGUAGG; MIWI and MILI are mouse PIWI proteins and EfPiwi is from a freshwater sponge; tags in brackets are library labels; higher = faster piRNA-guided slicing of the target. Conditions: auxiliary factor: 500 nM mouse GTSF1. The method, boiled down:
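Active affinity-purified piRISC carrying one synthetic guide (1 nM) was mixed with a transcribed, DNA-blocked target RNA library […] in HEPES–potassium acetate buffer at 33 °C for 0–8 or 0–960 min, with or without 500 nM GTSF1 partner protein. Uncleaved targets were then sequenced and normalised to depth and to weakly complementary targets. Three trials were pooled, and k3 was capped at 0.0001 min^-1. A burst-and-steady-state fit was applied to obtain the pre-steady-state cleavage rate.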
For UCCUGGAUGUGGUUGCAUAGUAUUUAGAUA, the “pre-steady-state target cleavage rate” value was 0.0485 ± 0.021.

Consider UCCUGGAUGUGCUUGCAUAGUAUAUAGAUA, for which the “pre-steady-state target cleavage rate” value was determined as 0.00547 ± 0.0037.

With UCCUCCUACAGCUUGCUAAGUAUUUACAAA, the “pre-steady-state target cleavage rate” value stood at 0.0519 ± 0.013.

Consider UCCUGGUACAGCUUGCUAAGUAUUUAGUAA, for which the “pre-steady-state target cleavage rate” value stood at 0.036 ± 0.012.

For UCCUGGAUGAGCUUGGAUAGUAUUUUGUUA, the “pre-steady-state target cleavage rate” value was 0.141 ± 0.029.

UCCUGGAACAGCUUGCAUAGUUUUUACUUA: the “pre-steady-state target cleavage rate” value stood at 0.0363 ± 0.011.

Take UCCUGGAUGUCCUUGCAUUCAAUUUAGUUA: the “pre-steady-state target cleavage rate” value came out at 0.00852 ± 0.0047.

For UCCUGGAUGUCCUUGCUAUGUAUUUAGUUA, the “pre-steady-state target cleavage rate” value was 0.00552 ± 0.0044.

Consider UCCUGGAUGAGCUUCGAUAGUAUUUAGUUA, for which the “pre-steady-state target cleavage rate” value was 0.108 ± 0.013.

In the case of UCCUGGUACAGCUUGCAUAGUAUUUAUUA, the “pre-steady-state target cleavage rate” value worked out at 0.042 ± 0.016.

Regarding UCCUGGAUCAGCUUGCAUAGUAUUAUGAAA, the “pre-steady-state target cleavage rate” value stood at 0.0664 ± 0.016.

With UCCUGGUACAGCUUGCAAAGAAUUUAGUUA, the “pre-steady-state target cleavage rate” value was found to be 0.00951 ± 0.0059.

Take UCCUGGAUGUCGAUGCAUAGUAUUUAGAAA: the “pre-steady-state target cleavage rate” value turned out to be 0.0516 ± 0.015.

As for UCCUGCUACAGCUUCCAUAGUAUUUUGUUA, the “pre-steady-state target cleavage rate” value was 0.00554 ± 0.0042.

On to UCCUGGAUGUCGAACGAUGGUAUUUAGUUA, for which the “pre-steady-state target cleavage rate” value was under 0.0001.

With UCCUGGAUCUCCUUGCAUAGUAUUUUCAAA, the “pre-steady-state target cleavage rate” value amounted to 0.0367 ± 0.0088.

For UCCUGGAUGUCGAACGUUAGUAUUUAGUA, the “pre-steady-state target cleavage rate” value is under 0.0001.

As to UCCUGGAUGUGCUUGGUUAGUAUUUAGAAA, the “pre-steady-state target cleavage rate” value worked out at 0.00692 ± 0.0045.

As for UCCUGGAUGUCCUUGCUAAGUAUUUAGUUA, the “pre-steady-state target cleavage rate” value was 0.00944 ± 0.0051.

Regarding UCCUGGAUGUCGUUGCUUAGUAUUUAGAUA, the “pre-steady-state target cleavage rate” value stood at 0.0162 ± 0.0057.

In the case of UCCUGGUACAGCUUGCUUAGUAUUUUGUUA, the “pre-steady-state target cleavage rate” value was determined as 0.0736 ± 0.021.

As to UCCUGGAUGUCGAUGCAUAGUAUUUAGGUA, the “pre-steady-state target cleavage rate” value was determined as 0.0275 ± 0.011.

For UCCUGGAUGUCCUUGCAUAGUAUUUAUUA, the “pre-steady-state target cleavage rate” value came out at 0.0219 ± 0.0073.

Turning to UCCUGGAUGAGCUUGGAUAGAAUUUAGUUA, the “pre-steady-state target cleavage rate” value is 0.0131 ± 0.0067.

Take UCCUGGAUGAGCUUGCAUUGAAUUUAGUUA: the “pre-steady-state target cleavage rate” value is 0.00697 ± 0.0027.

On to UCCUGGAUGUGCUUGCAUAGUAUAAAGUAA, for which the “pre-steady-state target cleavage rate” value came out at 0.0114 ± 0.0059.

UCCUGGAUGAGCUUGCAUAGUAUAUUAGUUA: the “pre-steady-state target cleavage rate” value was found to be 0.158 ± 0.017.

In the case of UCCUGGUACAGCUUGCUUAGUAUUUACAAA, the “pre-steady-state target cleavage rate” value amounted to 0.0242 ± 0.009.

With UCCUGGAUGUCGUUGCAAAGUAUUUUGUUA, the “pre-steady-state target cleavage rate” value was 0.0092 ± 0.0056.

For UCCUGGAUGAGCUUGCAUUCUAUUUAGUUA, the “pre-steady-state target cleavage rate” value came out at 0.0348 ± 0.0092.

With UCCUCCUACAGCUUGCAUAUGUAUUUAGUUA, the “pre-steady-state target cleavage rate” value was 0.0106 ± 0.0057.

For UCCUCCUACUCCUUGCAUAGUAUUUUCAAA, the “pre-steady-state target cleavage rate” value was found to be 0.0534 ± 0.015.

With UCCUGGAUGUCGAUGCAUAGUAUUUCAGUUA, the “pre-steady-state target cleavage rate” value was found to be 0.108 ± 0.025.

In the case of UCCUCCUACAGCUUGCAUAGUUAUUUCAAA, the “pre-steady-state target cleavage rate” value was 0.0507 ± 0.016.

In the case of UCCUGGAUGUCCUUGCAUAGAAUAUAGUUA, the “pre-steady-state target cleavage rate” value is 0.00487 ± 0.0038.
